Bioassay records as filed in PubChem BioAssay.
Hits are enriched below; roughly 9.1% of the tested compounds scored in any of these assays.
M1 ag = activates the M1 muscarinic receptor; CHO-M1 cells, Fluo-4 calcium fluorescence, agonist mode; active compounds read high; B-score at 10 µM; 64,000 compounds, 3% hits;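 active means fluorescence rise, raw or as B-score row- and column-corrected plate score, outside the 99.7% band of its plate's samples, either direction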
D1 mod = allosteric modulators of human D1 dopamine receptor. B-score at 10 µM. AID 641. P21728. 58,000 compounds, 5.9% hits. HEK293 D1, CRE-luciferase, dopamine EC30 potentiation; actives deviate in either direction;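 active means luminescence count or its row- and column-corrected plate score outside the 99.7% band of the plate's sample wells, on either side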
Target sequence (P21728 whole entry, looked up): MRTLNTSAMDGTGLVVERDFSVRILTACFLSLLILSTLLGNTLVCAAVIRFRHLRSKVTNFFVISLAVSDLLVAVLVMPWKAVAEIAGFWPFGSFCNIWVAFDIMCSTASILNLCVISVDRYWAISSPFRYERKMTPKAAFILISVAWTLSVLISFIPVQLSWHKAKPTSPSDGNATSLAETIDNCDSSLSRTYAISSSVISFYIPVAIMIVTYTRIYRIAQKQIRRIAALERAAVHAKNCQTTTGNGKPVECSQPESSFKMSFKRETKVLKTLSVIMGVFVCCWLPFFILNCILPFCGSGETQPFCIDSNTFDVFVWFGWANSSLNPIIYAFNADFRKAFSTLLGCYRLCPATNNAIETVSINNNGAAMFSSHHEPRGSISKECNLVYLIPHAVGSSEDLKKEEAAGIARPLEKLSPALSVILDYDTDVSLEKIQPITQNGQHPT
mHtt clearance = compounds clearing mutant huntingtin protein. HeLa Exon1htt(103Q)mCFP, aggregate imaging; zero = plate's median compound well. inhibition, % at 1.5 µM. 47,000 compounds, 0.42% hits. AID 853;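 active means inhibition of aggregate fluorescence above about 70%, also judged a hit by eye on the cell image, limit read from the data, passing the limit was not always enough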;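 further: cells exposed to compound for three days before fixation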
M1 antag = antagonists of rat M1 muscarinic receptor; P08482; CHO-M1 cells, Fluo-4 calcium, ACh EC80 antagonist mode; active compounds read low; B-score at 10 µM; 64,000 compounds, 3.4% hits;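 active means calcium fluorescence response, raw or row-and-column corrected B-score, differing from the plate sample mean either way at a set confidence level, mostly lower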
M1 antag conf = confirmation of rat M1 muscarinic receptor antagonists | shares compounds with M1 antag | CHO-M1 cells, Fluo-4 calcium, ACh EC80 antagonism; active compounds read low | calcium response (max-min fluorescence) at 10 µM | 1,700 compounds, 43% hits | AID 677;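 active means calcium response below the same-plate mean of wells given acetylcholine alone at its 80%-effect dose, minus 3 SD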
mGluR4 antag = acts on human mGluR4 in M1 antagonist selectivity test; shares compounds with M1 antag; CHO-mGluR4 calcium flux, Fluo-4 fluorescence, glutamate EC80; active compounds read low; fluorescence response (max-min) at 10 µM; 1,700 compounds, 0.9% hits;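 active means fluorescence response below the plate's average for near-maximal glutamate wells, less 3 SD of those wells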;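 further: raw unnormalized fluorescence span taken in the window right after glutamate addition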
Large screens that a line does not name were inactive (follow-up assays come after a bar, where shown).

COc1ccc(Cn2nnc3c(=O)[nH]c(C(=O)NCCc4ccc(F)cc4)nc32)cc1OC	none (no result: mHtt clearance)
N=c1sccn1CC(=O)NCCc1ccc(Cl)cc1	M1 antag -4.7 (no result: mHtt clearance) | M1 antag conf 408 | mGluR4 antag inactive
CN1CCN(CC#CCn2c3ccccc3c3ccccc32)CC1	M1 antag -13 | M1 antag conf 229 | mGluR4 antag inactive
CC(C)Cc1nc(N2CCN(C(=O)c3ccccc3)CC2)c(C#N)c2c1CCC2	none (no result: M1 ag, D1 mod, M1 antag)
COc1ccc(Br)cc1CN1CCCC(C(=O)N2CCCCCC2)C1 (configuration not stated)	M1 antag -3.15 (no result: mHtt clearance) | M1 antag conf 313 | mGluR4 antag inactive
COC(=O)COc1ccc(Oc2cc(C)nc(SC)n2)nn1	none
CCN(CC)CCOC(=O)c1c(C)oc2ccc(OC)cc12	M1 antag -14 (no result: D1 mod) | M1 antag conf 98 | mGluR4 antag inactive
CCCCNC(=O)c1cc2c(=O)n3cccc(C)c3nc2n1C	none (no result: mHtt clearance)
CCCC/C(O)=N\S(=O)(=O)c1ccc(N=NN(C)C)cc1	none (no result: M1 ag, D1 mod, M1 antag)
Nc1nc(C2CCCN2S(=O)(=O)c2ccc(Cl)cc2)cs1 (configuration not stated)	none
COc1cc(SC)ccc1C(=O)Nc1ccc(S(=O)(=O)N2CCCC2)cc1	none (no result: mHtt clearance)
CCCn1c2c(c(O)c(C(=O)Nc3ccc(C)cn3)c1=O)CCCC2	none (no result: mHtt clearance)
O=C(Nc1ccc2c(c1)OCO2)C1CCN(Cc2cnn(-c3ccccc3)c2-n2cccc2)CC1	M1 antag -2.06 (no result: mHtt clearance) | M1 antag conf inactive | mGluR4 antag inactive
CN(Cc1ccccc1)c1nc2c(c(=O)[nH]c(=O)n2C)n1CCSc1ncccn1	none (no result: M1 ag, D1 mod, M1 antag)
CCCC(C)c1nnc(NC(=O)C2CCCO2)s1 (configuration not stated)	M1 antag -3.5 | M1 antag conf 198 | mGluR4 antag inactive
CCCCN(CC)CCCNC(=O)c1cc2cc3ccc(OC)cc3nc2o1	M1 antag -4.75 | M1 antag conf inactive | mGluR4 antag inactive
Cc1ccc(NC(=O)CS(=O)CC(=O)NC2CCN(Cc3ccccc3)CC2)c(C)c1 (configuration not stated)	M1 antag -7.75 (no result: D1 mod) | M1 antag conf inactive | mGluR4 antag inactive
COC(=O)/C=c1/s/c(=C(\C#N)C(=O)NCc2ccco2)n(-c2ccccc2)c1=O	M1 antag -2.23 (no result: D1 mod, mHtt clearance) | M1 antag conf inactive | mGluR4 antag inactive
CCCn1c2c(c(O)c(C(=O)Nc3ncccc3C)c1=O)CCCC2	M1 antag -2.35 (no result: D1 mod) | M1 antag conf 421 | mGluR4 antag inactive
CCOC(=O)C1=C(N)OC2=C(C(=O)CCC2)C1c1ccccc1OCC (configuration not stated)	none (no result: mHtt clearance)
c1ccc(CCCNc2ncnc3nc[nH]c23)cc1	none (no result: mHtt clearance)
Cc1onc(-c2ccccc2Cl)c1C(=O)Nc1nnc(C(C)C)s1	M1 antag -2.19 (no result: D1 mod, mHtt clearance) | M1 antag conf 377 | mGluR4 antag inactive
COc1ccc(S(=O)(=O)N2CCC(O)(c3ccc(Cl)cc3)CC2)cc1	M1 antag -3.8 | M1 antag conf 379 | mGluR4 antag inactive
CC(C)C1O/C(=N/C(=O)Nc2ccc(Cl)c(Cl)c2)NC1=O (configuration not stated)	none (no result: mHtt clearance)
Nc1ncnc2nc(SCc3ccccc3)[nH]c12	none (no result: D1 mod, mHtt clearance)
COCCn1c(=O)c2cc3c(=O)n(CCOC)c(=O)c3cc2c1=O	none (no result: M1 ag, D1 mod, M1 antag)
CCOC(=O)c1[nH]c2ccc(OC)cc2c1NC(=O)CCN1CCCC(C)C1 (configuration not stated)	M1 antag -3.59 (no result: D1 mod, mHtt clearance) | M1 antag conf 370 | mGluR4 antag inactive
CC(=O)Nc1sc(NC(=O)c2ccc(C)cc2)nc1-c1cccs1	none (no result: M1 ag, D1 mod, M1 antag)
C=CCn1cc(C(=O)NCCCOCC)c(=O)c2cc(S(=O)(=O)N(CC)CC)ccc21	none (no result: mHtt clearance)
Brc1ccc(-c2cnc(-c3cccs3)o2)cc1	none (no result: mHtt clearance)
COc1ccc(-c2cn3c(C)c(C(=O)N4CCCc5ccccc54)sc3n2)cc1	none (no result: mHtt clearance)
COc1ccccc1N1CCN(C(=O)C2c3ccccc3Oc3ccccc32)CC1	M1 antag -1.33 (no result: mHtt clearance) | M1 antag conf inactive | mGluR4 antag inactive
OCCOCCn1c2ccccc2c2ccccc21	none (no result: mHtt clearance)
CC1=C(C(=O)Nc2cccc(C)n2)C(c2ccc3c(c2)OCO3)C2=C(CC(c3ccco3)CC2=O)N1 (configuration not stated)	none
CCCCN=CC1=C(O)C(C(=O)OC)C(C)(C)CC1=O (configuration not stated)	none
